# Rab9 promoter act: Rab9 promoter activation; Potency, µM (doses to about 9.22 µM), without a hit: at the highest dose activation, negative = inhibition, hits mostly activators; hit rate 2.8% among 320,000; AID 485297; Huh7 Rab9 promoter-luciferase reporter, luminescence, 24 h; note: % of control where 0% means no effect; nearly all actives have a fitted effect of over 60% in size
#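 Quantitative HTS format; Huh7 Rab9-luciferase reporter cells (1500/well) receive compound 2 h post-plating, incubate 24 h at 37 °C, then get luciferase reagent for 10 min before luminescence reading.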
# NPC1 promoter act: activators of NPC1 promoter | Huh7 NPC1 promoter luciferase reporter, 24 h | Potency, µM (doses to about 9.22 µM), inactives show at the top dose activation, most hits filed as activators | hit rate 2.4% among 320,000 | AID 485313; note: % of control where 0% means no effect; nearly all actives have a fitted effect of over 60% in size
#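 Huh7 cells stably carrying NPC1 promoter–luciferase, plated in Opti-MEM with 10% FBS for 2 h, were exposed to compound in DMSO for 24 h at 37 °C; luciferase reagent was added for 10 min and luminescence read.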
# FLuc counter: inhibits or activates purified firefly luciferase, miR-21 counter-screen; P08659; purified FLuc, Km substrates, luminescence inhibition; Potency, µM (doses to about 57.5 µM), inactives show top-dose activity change, negative = inhibition, actives largely listed as inhibitors; hit rate 6.9% among 360,000;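 note: plate controls were vehicle for no effect and reference inhibitor for full effect; nearly all actives have a fitted effect of over 55% in size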
# Target sequence (P08659 whole entry, looked up): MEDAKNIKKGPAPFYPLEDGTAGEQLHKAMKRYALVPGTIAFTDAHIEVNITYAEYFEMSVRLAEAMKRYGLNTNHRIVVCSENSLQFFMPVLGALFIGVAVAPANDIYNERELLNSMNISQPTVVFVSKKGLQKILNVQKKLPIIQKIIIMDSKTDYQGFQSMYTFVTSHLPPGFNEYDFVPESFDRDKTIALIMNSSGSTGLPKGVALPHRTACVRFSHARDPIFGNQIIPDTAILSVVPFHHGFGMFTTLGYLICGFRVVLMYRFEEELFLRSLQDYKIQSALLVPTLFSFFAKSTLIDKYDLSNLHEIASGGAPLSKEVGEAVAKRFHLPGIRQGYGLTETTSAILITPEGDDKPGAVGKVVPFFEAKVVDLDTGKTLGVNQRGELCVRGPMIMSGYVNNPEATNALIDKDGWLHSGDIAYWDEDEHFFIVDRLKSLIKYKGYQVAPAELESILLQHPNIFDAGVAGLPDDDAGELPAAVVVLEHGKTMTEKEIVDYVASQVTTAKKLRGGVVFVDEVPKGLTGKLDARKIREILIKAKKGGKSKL
#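 Purified P. pyralis luciferase (10nM final) with 10uM D-luciferin and 10uM ATP (Km levels) in 50mM Tris acetate pH 7.5, 10mM Mg acetate, 0.01% Tween-20, 0.05% BSA; qHTS 6-point titration, ~60 µM downward; luminescence read.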
# SMN2 splice up: enhancers of SMN2 splice variant expression | HEK293 SMN2-luciferase splicing reporter, luminescence, 30-36 h | Potency, µM (highest dose often 46.1 µM), for the others: top-dose activity change, positive = activation, hits mostly activators | hit rate 2.8% among 210,000; note: % of control where 0% means no effect; nearly all actives have a fitted effect of over 55% in size
#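 qHTS luciferase splicing reporter: luminescence rises when SMN2 exon 7 is included in transfected HEK293 cells. Compound exposure lasted 30-36 h at 37C, with 4.5 mM final sodium butyrate as control, followed by a ONE-Glo read.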
# Luc counter: Kinase-Glo luciferase inhibition (counter-screen); Q27757; Kinase-Glo luciferase, ATP luminescence, 8 min; Potency, µM (top dose mostly 38.3 µM), for the others: at the top dose activity change, negative = inhibition, most hits filed as inhibitors; hit rate 0.28% among 200,000; AID 1379; note: % is set by controls: 0 for no effect and ±100 for the full control effect; nearly all actives have a fitted effect of over 60% in size
#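 Kinase-Glo luciferase light output from ATP and luciferin was measured with 10 uM ATP, within the enzyme's linear range. Buffer: 50 mM imidazole pH 7.2, 50 mM KCl, 7 mM MgCl2, 0.01% Tween 20, 0.05% BSA; luminescence read after 8 min at ambient temperature.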
# ELG1 genotoxic: genotoxicity induction in ELG1-luciferase HEK293T cells. AID 504466. hit rate 1.3% among 330,000. Potency, µM (series often up to 46 µM), inactives show at the highest dose activity change, positive = activation, most hits filed as activators. HEK293T ELG1-luciferase reporter, luminescence, 16 h; note: % of control where 0% means no effect; nearly all actives have a fitted effect of over 60% in size
#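 After overnight (16 hr) compound treatment at 37 °C, ELG1-luciferase HEK293T cells were lysed with ONE-Glo; luminescence quantified 30 min later at room temperature.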
# * hit, by the source's call; ? = inconclusive; . = not tested or not shown; [ ] = remark or other dose. Shown are actives, neighbours in structure and some others; about 7.3% of the full set was active somewhere. Calls come from the whole dose curve; as a rule, active = well fitted curve in the direction sought with a large enough effect; inconclusive = small, poorly fitted or top-dose-only effect, or another doubt; inactive = no such curve, though single readings can be large; an effect the other way counts as inactive or inconclusive. Potency is the fitted concentration of half-maximal effect.
SMILES,Rab9 promoter act,NPC1 promoter act,FLuc counter,SMN2 splice up,Luc counter,ELG1 genotoxic
Cc1c([N+](=O)[O-])c(C(=O)Sc2ccc(Br)cc2)nn1C,-10%,3%,17µM*,.,.,-10%
O=C(Nc1ccc(N2CCOCC2)c(Cl)c1)c1ccccc1F,3.5µM*,3.2µM*,9.5µM*,24%,3%,5.2µM*
O=C(O)c1ccc(CSc2nc3ccccc3o2)cc1,0%,-1%,19µM*,-10%,-4%,5%
CS(=O)(=O)N1CCC(N2CCN(Cc3ccccc3)C(=O)C2=O)CC1,.,.,-2%,.,.,.
CCOC(=O)Cc1csc(NC(=O)/C=C/c2ccc(Br)o2)n1,0%,1%,6.7µM*,.,.,-8%
COc1ccccc1OCCSc1nc2ccccc2n1CC(N)=O,5%,-3%,15µM*,.,.,3%
COC(=O)c1ccc(NC(=O)Nc2cccc(F)c2)cc1,1.8µM*,?,4.8µM*,.,.,7%
CC(Oc1ccccc1)C(=O)Nc1ccc(C(=O)OCc2cc(=O)n3ccsc3n2)cc1 (stereo not drawn),.,.,0%,.,.,.
CCCCn1c(C2CC(=O)N(c3ccc(OCC)cc3)C2)nc2ccccc21 (stereo not drawn),.,.,-2%,6%,.,.
CN(C)CC(C)(C)CNC(=O)c1ccc(-n2c(=O)c(=O)[nH]c3ccccc32)cc1,.,.,.,.,0%,.
CC(C)N(Cc1ccccc1)S(=O)(=O)c1ccc(N2CCCCS2(=O)=O)cc1,.,.,-1%,.,.,.
COc1ccc(C(=O)Nc2ccc3ncccc3c2)cc1,0.28µM*,0.28µM*,0.43µM*,.,.,0.65µM*
Cc1nn(-c2ccccc2)c(Cl)c1C(=O)Nc1ccc(N2CCOCC2)cc1,0%,1%,-14%,-6%,-4%,-7%
O=C(NCc1ccccc1)C1Cc2ccccc2CN1C(=O)c1ccco1 (stereo not drawn),1%,-13%,3%,2%,1%,-5%
Cc1ccc(C(=O)Nc2cccc(-c3cnc4ccccc4n3)c2)cc1,1%,1%,?,-4%,-2%,2%
Cc1ccc(NC2=CC(=O)C(=O)c3ccccc32)cc1,0%,8%,11µM*,?,-17%,-16%
CCn1c(/C=C/c2c[nH]c3ccccc23)nc2ccccc2c1=O,1.4µM*,1.6µM*,5.4µM*,.,1%,2.6µM*
O=C(CC(=O)N/N=C\c1ccccc1[N+](=O)[O-])NCCc1ccccc1,0%,3%,2%,.,.,-4%
O=C(NCc1cccc(F)c1)c1cccc(NC(=O)c2nsc3ccccc23)c1,.,.,8.5µM*,.,.,.
O=C1C2=C(C(=O)c3ccccc31)C1O[C@](c3ccsc3)(Cc3ccccc31)O2,-5%[1.84 µM],-7%[1.84 µM],1%[11.5 µM],.,.,.
Cc1ccc(CNC(=O)C(Cc2ccccc2)NS(=O)(=O)c2cccs2)cc1 (stereo not drawn),-5%,2%,-2%,18µM*,20%,-3%
Clc1cccc(-c2cc3nc4c(c(N5CCOCC5)n3n2)CCCC4)c1,10%,7%,?,17%,-4%,-2%
CCn1c(SCC(=O)N/N=C/C(C)=C\c2ccco2)nnc1-c1ccccc1,1%,-1%,13µM*,-9%,2%,1%
CCOc1ccc(NC(=O)/C=C\C(=O)N(c2ccc(C(C)C)cc2)C(C(=O)NCc2ccco2)c2ccc(F)cc2)cc1 (stereo not drawn),.,.,3%,.,.,.
O=C(COc1ccc(Br)cc1Br)NC1CCCC1,0%,0%,17µM*,-57%,2%,21%
SMILES,Rab9 promoter act,NPC1 promoter act,FLuc counter,SMN2 splice up,Luc counter,ELG1 genotoxic
C/C(=N\NC(=O)c1nn(C)c(C)c1Br)c1cccc(NC(=O)c2ccc(F)cc2)c1,?,28%,1.9µM*,?,-4%,8%
O=C(c1ccc(Br)cc1)c1cc2ccc(O)cc2oc1=O,2%,6%,?,.,.,2%
CN(C)C(=O)CCc1nc(-c2ccc(C(C)(C)C)cc2)no1,3.2µM*,2.5µM*,5.4µM*,-12%,-2%,?
NC(=O)[C@H]1CC2(CC(c3cccc(NC(=O)COc4ccc(Cl)cc4)c3)=NO2)CN1C(=O)[C@H]1CCC(=O)N1 (stereo partly drawn),-8%,-1%,12µM*,.,.,2%
CCOC(=O)Cc1csc(NC(=O)c2cccs2)n1,20%,17%,19µM*,-4%,-6%,?
O=C(COc1ccc(Br)cc1Cl)NC(=S)N1CCc2ccccc21,-8%,-4%,?,?,4%,13%
CC(C)(C)C(=O)OCc1nc(-c2ccc(C(F)(F)F)cc2)cs1,0%,-4%,15µM*,.,.,4%
CC(C)(C)OC(=O)N/N=C\C=C\c1ccc2c(c1)OCO2,1.6µM*,4µM*,7.6µM*,-15%[1.84 µM],-1%,?
CC1=NN(C(N)=S)C(=O)C1N=Nc1ccc(Cl)cc1Cl (stereo not drawn),4.5µM*,3.2µM*,24µM*,.,.,?
CCOC(=O)c1cnc2c(ccc3ccccc32)c1Cl,5%,-3%,3µM*,.,.,?
Cc1cc(=O)n(Cc2cccc(Cl)c2)c2c1c(C)nn2-c1ccccc1,.,.,-4%,.,.,.
CC(=O)Nc1ccc(C(=O)/C=C/c2ccco2)cc1,22%,13%,9.5µM*,16%,-3%,11%
O=C(Nc1ccncc1)c1sc2ccccc2c1Cl,?,?,?,?,-4%,2%
COc1ccc2cc(-c3cc(C(=O)OCC(=O)Nc4c(C)n(C)n(-c5ccccc5)c4=O)c4ccccc4n3)ccc2c1,?,?,0.13µM*,2µM*,-5%,2%
COc1ccc(O)c(-c2cc(-c3cccc(Br)c3)n[nH]2)c1,?,?,19µM*,28%,-5%,21µM*
FCCCOc1ccc(-c2ccnc(-c3ccccc3)n2)cc1,20%,11%,12µM*,-8%,-1%,-1%
C(=N\Nc1nc2ccccc2[nH]1)/c1c[nH]c2ccccc12,?,?,7.6µM*,?,-2%,?
COc1ccc(C=C(c2nc3ccccc3s2)c2nc3ccccc3s2)cc1O,6%,0%,11µM*,-50%,-3%,?
CNCc1ccccc1Sc1cccc(O)c1,-5%,-2%,-2%,?,-5%,-4%
Cc1[nH]c2ccccc2c1C1N2CC3(C)CN1CC(C)(C2)C3=O (stereo not drawn),.,.,0%,0%,.,.
CCCSc1nc(SCC(=O)NCc2ccccc2)c2c3c(sc2n1)COC(C)(C)C3,-9%,-6%,8%,0%,-2%,0%
Cc1ccc(Cl)cc1-n1ncc2c(Nc3cccc(C)c3C)ncnc21,.,.,-9%,.,.,.
NC(=O)c1cc(-c2ccccc2)sc1NC(=O)CN1CCCCC1,-3%,0%,19µM*,-3%,1%,-5%
CCOc1ccccc1NC(=O)C1CCN(S(=O)(=O)c2ccc3[nH]c4c(c3c2)CCCCC4)CC1,.,.,-2%,.,.,.
Cc1ccc(NC(=S)N2CCCCC2)cc1C,26%,-2%,24µM*,.,.,14%

# High-throughput results deposited in PubChem by National Center for Advancing Translational Sciences (NCATS).
